Activity calls are given as the source filed them.

One test concerns the target Albumin (Bos taurus) (UniProt P02769). In words: bovine serum albumin binders on microarray, profiling panel, artefact control for SMM control protein annotation, biochemical, small-molecule microarray, Alexa647 label, 635/667 nm fluorescence (AID 1118).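 Further: score merges 667 nm emission intensity and signal-to-noise per printed compound spot.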 To be noted: BSA-A647 binding, fluorescence 635 nm, higher = more signal.
Test [1] is described as follows: small-molecule microarray binders of probe aXIP, primary screen, biochemical, NeuroSMM set, 635/667 nm fluorescence (AID 1119).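 Further: probe is the protein aXip251-270 applied at 1 µg/mL to compound-printed slides; binding of probe to printed compounds measured as 667 nm fluorescence plus signal to noise.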 To be noted: higher = more signal, called active from +8 up or from −8 down.
Test [2] in a line: small-molecule binders of probe aNOTCH3, primary screen, biochemical, small-molecule microarray, 635/667 nm fluorescence (AID 1120).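 Further: probe is a biotin-tagged antibody raised against NOTCH3 rather than NOTCH3 protein; score merges spot fluorescence near 667 nm with spot signal to noise.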 The conditions noted are these: higher = more signal.
A short description of test [3]: small-molecule binders of probe aNOTCH2, primary screen, biochemical, small-molecule microarray, 635/667 nm fluorescence (AID 1121).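 Further: score merges feature fluorescence read at 667 nm with its signal to noise.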 To be noted: higher = more signal.
In test [4] the target is Carbonic anhydrase 2 (Homo sapiens) (UniProt P00918). In words: CAII small-molecule binders, profiling panel, biochemical, small-molecule microarray, Alexa647-labelled CAII (AID 1122). To be noted: CAII-A647 binding fluorescence, higher = more signal.
Test [5] can be described thus: COS7 lysate on small-molecule microarray, probe aHis, 635 nm (AID 1123).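 Further: z-score combines 667nm fluorescence intensity with signal-to-noise per printed compound spot.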 The conditions noted are these: COS7 cell lysate, fluorescence, higher = more signal.
Test [6] can be described thus: compound binding in COS7 lysate, probe aLAP1, primary screen, cell lysate, small-molecule microarray (AID 1124).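 Further: lysate comes from COS7 cells expressing LAP1 and is applied at 0.3 µg/mL; score merges spot fluorescence near 667 nm with signal-to-noise over triplicate slides.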 The conditions noted are these: probe aLAP1, fluorescence, higher = more signal.
A further test concerns Sam68 (KHDRBS1). Put plainly: Sam68 small-molecule binders, primary screen, biochemical, small-molecule microarray, 635 nm fluorescence (AID 1125).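 Further: score merges 667 nm channel intensity with signal to noise over triplicate slides.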 To be noted: small-molecule microarray binding, higher = more signal.
The test system of test [7] is Chordin-like protein 2 (CHRDL2). Put plainly: CHRDL2 small-molecule binders, primary screen, biochemical, small-molecule microarray, 635 nm fluorescence (AID 1126).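 Further: printed compound slides probed with Chrdl2 protein at 4 µg/mL for 1 h at 4 C; score merges 667 nm emission intensity with signal to noise over three replicate slides.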 The conditions noted are these: small-molecule microarray binding, fluorescence 635 nm; higher = more signal.
The target in test [8] is Concanavalin-A (Canavalia ensiformis) (UniProt P02866). Put plainly: ConA small-molecule binders, primary screen, artefact control for SMM control protein annotation, biochemical, small-molecule microarray, Alexa647 label, 635 nm (AID 1127).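 Further: z combines 667 nm emission intensity with signal-to-noise across three replicate slides.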 The conditions noted are these: ConA-A647 binding fluorescence, higher = more signal.
Test [9] in a line: anti-His antibody binders, primary screen, artefact control for SMM control protein annotation, biochemical, small-molecule microarray, 635 nm fluorescence (AID 1128).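 Further: score merges feature fluorescence with signal-to-noise for each printed compound spot.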 The conditions noted are these: anti-His Alexa647 antibody binding, higher = more signal.
Test [10] concerns Human papillomavirus type 1a E7 protein (residues 1-88). In words: HPV1a E7 small-molecule binders, primary screen, biochemical, small-molecule microarray, residues 1-88, 635 nm (AID 1129). The conditions noted are these: small-molecule microarray binding, fluorescence 635 nm; higher = more signal.
Test [11] has as its target Focal adhesion kinase 1 (Homo sapiens) (UniProt Q05397). In words: small-molecule microarray binders of FAK, primary screen, biochemical, 635/667 nm fluorescence, BSA, DTT (AID 1130).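 Further: composite of spot emission at 667 nm and signal to noise over triplicate slides.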 To be noted: PTK2 binding, 635 nm fluorescence, higher = more signal.
The test system of test [12] is Fibrinogen (Alexa647-labelled). Put plainly: fibrinogen binders on compound microarrays, profiling panel, artefact control for SMM control-protein annotation, biochemical, small-molecule microarray, 635/667 nm fluorescence (AID 1131).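 Further: z-score merges 667 nm fluorescence with per-spot signal-to-noise over triplicate slides.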 The conditions noted are these: fibrinogen-A647 binding fluorescence, higher = more signal.
Test [13] concerns the target Follistatin (Homo sapiens) (UniProt P19883). Put plainly: follistatin binders on small-molecule microarrays, primary screen, biochemical, small-molecule microarray, 635/667 nm fluorescence (AID 1132). To be noted: FST binding, 635 nm fluorescence, higher = more signal.
Test [14] deals with Fibroblast growth factor 2 (Homo sapiens) (UniProt P09038). In words: FGF2 binders on small-molecule microarrays, primary screen, biochemical, small-molecule microarray, 635/667 nm fluorescence (AID 1133). To be noted: small-molecule microarray binding, FGF2, fluorescence 635/667; higher = more signal.
Test [15] can be described thus: mitochondrial membrane potential change in A549 cells, profiling panel, cell-based, JC-1 fluorescence, basal, 24 h, 100 nL (AID 1138).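 Further: A549 lung adenocarcinoma cells under basal conditions with no added stimulus; test concentration not given here.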 To be noted: higher = more signal.
The next test deals with Lefty1. In words: Lefty1 binders on small-molecule microarrays, primary screen, biochemical, small-molecule microarray, 635/667 nm fluorescence (AID 1139). To be noted: small-molecule microarray binding, fluorescence 635/667; higher = more signal.
For test [16], the system named is wheat germ agglutinin (Triticum aestivum), Alexa647-labelled. Put plainly: wheat germ agglutinin binders on compound microarrays, profiling panel, artefact control for SMM control-protein annotation, biochemical, small-molecule microarray, 635/667 nm fluorescence (AID 1140).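 Further: score merges 667 nm feature emission with signal to noise over triplicate slides.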 To be noted: WGA-A647 binding, 635 nm fluorescence, higher = more signal.
The target of test [17] is Luciferin 4-monooxygenase (Photinus pyralis) (UniProt P08659). In words: firefly luciferase enzyme inhibitors, primary screen, biochemical, luminescence, purified enzyme, 2006 set (AID 1141).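 Further: cell-free assay with purified firefly luciferase at 100 ng per well in PBS; test concentration not given here.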 To be noted: SteadyGlo luminescence, 30 min, higher = more signal, called active from +8 up or from −8 down.
Sequence of Luciferin 4-monooxygenase (Photinus pyralis) (P08659 whole entry, looked up): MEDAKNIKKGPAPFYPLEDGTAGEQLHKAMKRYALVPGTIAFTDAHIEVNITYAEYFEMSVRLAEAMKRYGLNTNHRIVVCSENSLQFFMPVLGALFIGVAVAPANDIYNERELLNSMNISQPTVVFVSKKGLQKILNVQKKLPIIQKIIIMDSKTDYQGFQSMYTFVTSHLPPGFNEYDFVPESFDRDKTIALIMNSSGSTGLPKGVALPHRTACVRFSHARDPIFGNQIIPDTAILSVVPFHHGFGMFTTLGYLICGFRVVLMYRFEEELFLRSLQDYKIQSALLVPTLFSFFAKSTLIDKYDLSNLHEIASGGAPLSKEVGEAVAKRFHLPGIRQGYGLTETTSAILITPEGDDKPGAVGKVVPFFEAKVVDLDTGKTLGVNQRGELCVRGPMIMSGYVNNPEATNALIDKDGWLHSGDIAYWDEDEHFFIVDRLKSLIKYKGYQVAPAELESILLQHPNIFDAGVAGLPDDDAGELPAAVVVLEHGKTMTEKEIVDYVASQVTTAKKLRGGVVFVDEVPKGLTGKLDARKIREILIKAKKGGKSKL

Sequence of Albumin (Bos taurus) (P02769 whole entry, looked up): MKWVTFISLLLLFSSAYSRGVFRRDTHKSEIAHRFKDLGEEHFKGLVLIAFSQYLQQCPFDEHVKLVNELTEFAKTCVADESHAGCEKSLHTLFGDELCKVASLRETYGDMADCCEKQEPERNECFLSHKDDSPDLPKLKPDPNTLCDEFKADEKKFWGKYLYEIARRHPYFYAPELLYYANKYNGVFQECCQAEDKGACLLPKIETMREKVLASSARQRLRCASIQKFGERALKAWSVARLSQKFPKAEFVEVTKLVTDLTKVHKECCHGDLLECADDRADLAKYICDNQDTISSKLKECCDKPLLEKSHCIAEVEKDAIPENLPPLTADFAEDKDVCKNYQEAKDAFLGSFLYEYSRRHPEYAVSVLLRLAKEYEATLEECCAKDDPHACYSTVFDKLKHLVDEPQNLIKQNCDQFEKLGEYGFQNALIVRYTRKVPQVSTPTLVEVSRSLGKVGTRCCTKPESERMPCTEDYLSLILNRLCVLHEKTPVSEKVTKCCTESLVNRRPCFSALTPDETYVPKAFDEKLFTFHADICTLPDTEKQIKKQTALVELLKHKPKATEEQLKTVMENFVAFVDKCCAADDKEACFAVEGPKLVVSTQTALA
Sequence of Focal adhesion kinase 1 (Homo sapiens) (Q05397 whole entry, looked up): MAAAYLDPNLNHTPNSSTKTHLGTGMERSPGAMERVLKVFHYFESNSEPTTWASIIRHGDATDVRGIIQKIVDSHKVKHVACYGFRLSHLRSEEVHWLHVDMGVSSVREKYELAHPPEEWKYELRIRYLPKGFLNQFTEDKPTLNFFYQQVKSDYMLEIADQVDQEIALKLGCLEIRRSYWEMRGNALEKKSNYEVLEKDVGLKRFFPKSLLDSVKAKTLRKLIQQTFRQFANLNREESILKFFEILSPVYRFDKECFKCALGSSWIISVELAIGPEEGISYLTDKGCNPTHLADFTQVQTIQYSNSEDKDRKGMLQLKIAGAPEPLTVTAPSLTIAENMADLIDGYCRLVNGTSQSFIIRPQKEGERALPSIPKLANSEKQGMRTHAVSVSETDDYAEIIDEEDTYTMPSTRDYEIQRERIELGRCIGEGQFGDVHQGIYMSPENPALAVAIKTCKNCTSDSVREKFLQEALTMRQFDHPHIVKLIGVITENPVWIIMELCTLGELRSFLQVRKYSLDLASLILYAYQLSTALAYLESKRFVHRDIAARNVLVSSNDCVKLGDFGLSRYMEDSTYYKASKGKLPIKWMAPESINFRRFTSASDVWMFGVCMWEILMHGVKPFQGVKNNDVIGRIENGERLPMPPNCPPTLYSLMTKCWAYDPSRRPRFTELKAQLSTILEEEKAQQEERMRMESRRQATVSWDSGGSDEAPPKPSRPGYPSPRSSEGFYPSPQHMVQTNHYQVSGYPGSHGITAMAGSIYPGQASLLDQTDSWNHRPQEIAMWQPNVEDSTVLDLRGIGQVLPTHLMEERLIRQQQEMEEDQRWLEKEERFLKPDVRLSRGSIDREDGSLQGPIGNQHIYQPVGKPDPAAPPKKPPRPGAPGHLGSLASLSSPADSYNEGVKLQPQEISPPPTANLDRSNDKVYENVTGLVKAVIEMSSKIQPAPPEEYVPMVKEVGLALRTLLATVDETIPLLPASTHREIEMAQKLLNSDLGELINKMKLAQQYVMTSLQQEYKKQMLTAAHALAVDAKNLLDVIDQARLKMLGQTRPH
Sequence of Concanavalin-A (Canavalia ensiformis) (P02866 whole entry, looked up): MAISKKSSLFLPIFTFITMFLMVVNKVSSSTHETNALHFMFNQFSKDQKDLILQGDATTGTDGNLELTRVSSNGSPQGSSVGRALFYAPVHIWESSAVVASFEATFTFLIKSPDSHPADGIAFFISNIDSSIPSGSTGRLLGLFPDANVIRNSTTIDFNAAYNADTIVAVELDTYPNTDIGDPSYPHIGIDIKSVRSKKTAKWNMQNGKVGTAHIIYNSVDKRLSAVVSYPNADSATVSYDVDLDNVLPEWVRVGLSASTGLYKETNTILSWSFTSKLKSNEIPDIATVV
Sequence of Fibroblast growth factor 2 (Homo sapiens) (P09038 whole entry, looked up): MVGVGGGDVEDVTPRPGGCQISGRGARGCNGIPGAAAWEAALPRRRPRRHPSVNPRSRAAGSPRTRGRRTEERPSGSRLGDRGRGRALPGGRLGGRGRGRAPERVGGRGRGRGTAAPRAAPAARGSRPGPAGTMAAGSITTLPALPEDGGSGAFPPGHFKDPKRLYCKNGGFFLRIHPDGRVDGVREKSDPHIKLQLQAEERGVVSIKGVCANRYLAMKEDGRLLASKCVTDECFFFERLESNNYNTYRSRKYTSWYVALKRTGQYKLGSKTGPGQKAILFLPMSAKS
Sequence of Follistatin (Homo sapiens) (P19883 whole entry, looked up): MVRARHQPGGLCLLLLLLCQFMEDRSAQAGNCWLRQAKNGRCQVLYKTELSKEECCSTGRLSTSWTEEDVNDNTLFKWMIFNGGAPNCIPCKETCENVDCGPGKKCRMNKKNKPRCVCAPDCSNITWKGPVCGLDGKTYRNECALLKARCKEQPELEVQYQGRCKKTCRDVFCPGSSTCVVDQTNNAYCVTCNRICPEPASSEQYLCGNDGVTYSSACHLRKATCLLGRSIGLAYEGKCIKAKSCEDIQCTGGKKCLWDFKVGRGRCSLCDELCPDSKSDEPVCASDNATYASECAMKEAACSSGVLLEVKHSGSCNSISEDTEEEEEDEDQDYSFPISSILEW

Consider `Cc1ccc(S[C@]2(C(=O)NC(C)C)CC(=O)N(Cc3cc(C(F)(F)F)cc(C(F)(F)F)c3)[C@@H]2c2ccc(CO)cc2I)cc1`, for which the composite z-score with Albumin (Bos taurus) is -1.25; in [2], -0.313; in test [3] it was -0.14; in test [4], 0.788; in test [5] it was 1.31; in test [6], 0.917. Besides, the composite z-score with Sam68 (KHDRBS1) is -0.733; in test [7] it was -1.21; in test [8] it was -0.442; in test [9], 2.87; in test [10], -0.335; in test [11], 0.481. Besides, the composite z-score in [12] is -0.306; in test [13], 0.623; in test [14], 0.384; in the test on Lefty1, -0.919; in [16], 0.445. The composite Z-score in test [1] was 0.0296 (inactive). Further, the z-score in [15] was 0.598; in test [17], 0.819 (inactive).

Consider `C=CCOC(=O)[C@@H]1[C@H]2C(=O)O[C@H](c3ccccc3)[C@H](c3ccccc3)N2[C@H](c2ccc(OCCOC(=O)[C@H]3C[C@H]4C(=O)N[C@@H](CCCCNC(C)=O)C(=O)N4[C@H]3c3ccc(O)cc3)cc2)[C@@]12C(=O)Nc1ccc(I)cc12`, for which the composite z-score with Albumin (Bos taurus) was -0.239; in test [2], 0.0222; in [3], -0.0662; in [4] it was 0.374; in test [5], 0.877; in test [6], 0.278. Besides, the composite z-score is 1.28 in the test on Sam68 (KHDRBS1); 1.15 in test [7]; 0.499 in [8]; 1.21 in [9]; 0.894 in test [10]; -0.145 in test [11]. Besides, the composite z-score in test [12] stood at 0.852; in [13], 1.08; in test [14], 1.7; with Lefty1, 1.08; in test [16] it was 0.115. In addition, the composite Z-score in test [1] is 0.396 (inactive). For the same compound, the z-score was -0.815 in test [15] and -0.608 (inactive) in [17].

For the compound `COCCOC(=O)N1C(=O)[C@@]2(c3cc(C#CC4=CCCCC4)ccc31)[C@H](C(=O)NC[C@H](O)c1ccccc1)[C@H]1C(=O)O[C@H](c3ccccc3)[C@H](c3ccccc3)N1[C@@H]2c1ccccc1OCCO`, the composite z-score with Albumin (Bos taurus) is 0.648; in test [2], 0.315; in test [3], -0.0311; in [4] it was 0.358; in test [5], 1.11; in test [6], 0.474. Also, the composite z-score was found to be 1.3 in the test with Sam68 (KHDRBS1); 0.239 in test [7]; 1.09 in [8]; 0.69 in test [9]; 1.17 in [10]; 0.985 in test [11]. In addition, the composite z-score in test [12] worked out at 0.943; in [13], 1.34; in test [14], 0.825; in the test on Lefty1, 1.09; in test [16], 1.09. For the same compound, the composite Z-score in [1] is 0.155 (inactive). Moreover, the results for the z-score in test [15] and in [17] were -1.49 and -0.855 (inactive), respectively.

Regarding `CC[C@H]1C2=C3C(CC[C@H]4C(OC)OC[C@](C)([C@@H]34)N(C(=O)OC(C)(C)C)C2)C(CO)C1CO` (stereo not given in full), the composite z-score with Albumin (Bos taurus) was determined as 1.05; in test [2], 0.619; in test [3], 0.437; in [4] it was 0.486; in [5], 3.15; in test [6] it was 0.903. In addition, the composite z-score in the test with Sam68 (KHDRBS1) was 1.29; in [7], -0.656; in test [8] it was 1.16; in test [9], 2.26; in test [10], 1.18; in [11], 1.47. Moreover, the composite z-score in test [12] is 0.43; in test [13], 0.579; in [14], -0.468; with Lefty1 it was -0.181; in test [16], 1.06. The composite Z-score in test [1] is 0.067 (inactive). Moreover, the z-score is 1.16 in test [15] and 0.16 (inactive) in [17].

Consider `Cc1ccc(S(=O)(=O)c2cc3oc2CC[C@@H](CO)NC(=O)N(C)Cc2cn(nn2)C[C@H](Cc2ccccc2)NC3=O)cc1`, for which the composite z-score was 0.811 in the test with Albumin (Bos taurus); -0.0006 in test [2]; -0.145 in test [3]; 0.581 in test [4]; 0.682 in test [5]; 0.192 in [6]. The composite z-score in the test on Sam68 (KHDRBS1) was 0.476; in test [7] it was -0.479; in [8], 0.894; in test [9], 3.02; in test [10], -0.157; in test [11] it was 2.07. Further, the composite z-score is 0.814 in [12]; -0.0009 in test [13]; 0.108 in [14]; -0.442 in the test on Lefty1; -0.0961 in [16]. Moreover, the composite Z-score in [1] is 0.222 (inactive). The z-score in [15] is 1.95; in test [17], -1.53 (inactive).

Turning to `C=C(CCCC)C(=O)CC[C@@H](OC(=O)c1cccnc1)c1cccc(OCCO)c1`, the composite z-score in the test with Albumin (Bos taurus) was -1.06; in test [2], 0.0351; in [3] it was -0.148; in [4] it was 0.15; in test [5], 0.0383; in test [6], 0.0475. Further, the composite z-score in the test with Sam68 (KHDRBS1) was 0.789; in test [7] it was 0.207; in test [8], -0.158; in [9], 0.419; in test [10] it was -0.411; in test [11], 0.533. Besides, the composite z-score came to 0.314 in test [12]; 0.674 in test [13]; 1.14 in test [14]; 0.779 in the test on Lefty1; 0.59 in [16]. In addition, the composite Z-score in test [1] was -0.123 (inactive). For the same compound, the z-score in [15] is 3.35; in [17] it was -3.06 (inactive).

These data come from PubChem BioAssay.
